# Measured values as given in PubChem BioAssay AID1240 (Sanford-Burnham Center for Chemical Genomics, 2008).
# Out of some 50,000 compounds screened, about 800 (1.6%) showed an effect of 50% or more. This excerpt belongs to a sample that is enriched for strong results.
# Biological target: Bcl-2-like protein 10 (Homo sapiens) (UniProt Q9HD36)
# Experiment: Phenotype converters, Bcl-B/TR3 peptide binding displacement, primary biochemical FP (AID 1240);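 note: 0% = Bcl-B with tracer peptide and DMSO and 100% = tracer peptide lacking Bcl-B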
# Conditions: GST-Bcl-B / FITC-TR3 peptide fluorescence polarization; stronger effect = higher value; compound at 3.75 mg/L
# Sequence of Bcl-2-like protein 10 (Homo sapiens) (Q9HD36 whole entry, looked up): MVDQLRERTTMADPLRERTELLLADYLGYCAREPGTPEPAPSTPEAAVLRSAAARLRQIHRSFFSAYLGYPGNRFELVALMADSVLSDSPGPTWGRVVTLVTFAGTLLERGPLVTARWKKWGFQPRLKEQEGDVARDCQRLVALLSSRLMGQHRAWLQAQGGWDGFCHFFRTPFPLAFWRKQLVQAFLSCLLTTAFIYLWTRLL
row,SMILES,displacement [%]
1,CN1CCN(CCOCCOc2ccccc2)CC1,-7.9
2,Cc1cc(C)c2nc3s/c(=C\c4ccc([N+](=O)[O-])cc4)c(=O)n3c2c1,-6.3
3,O=c1[nH]c(=O)n(-c2ccc(Cl)cc2)c(O)c1/C=C1/C=CC=N1,-46
4,CC(=O)NC1=NC(=O)/C(=C\c2cn(C)c3ccccc23)S1,123
5,COc1ccc(OC)c(/C=N/NC(=O)CSc2ncccn2)c1,1.1
6,O=C1/C(=C/c2cccc([N+](=O)[O-])c2)SC(=S)N1C1CCS(=O)(=O)C1 (stereo not given),2.2
7,N#C/C(=C/c1cccc(Cl)c1)c1nc(-c2ccc(Cl)cc2)cs1,-4.7
8,C[C@@H]1O[C@@H](Nc2ccc(Cl)cc2[N+](=O)[O-])[C@H](O)[C@H](O)[C@H]1O,54.7
9,N#C/C(=C(/O)C(Cl)(Cl)Cl)c1nc2ccccc2[nH]1,-5.5
10,CCSc1nc2ccccc2n1Cc1ccc(OC)c([N+](=O)[O-])c1,10.5
11,COc1ccc(-n2cnc3cc(Nc4nnc(C)c5ccccc45)ccc32)cc1,0.8
12,CSc1ccccc1NC(=O)CC1Nc2cc(C)c(C)cc2NC1=O (stereo not given),-41.6
13,O=c1/c(=C/c2cccc(Br)c2)sc2nc3ccccc3n12,14.5
14,Cc1cc(C)c2[nH]c(O)c(N=NC(=O)c3cccc([N+](=O)[O-])c3)c2c1,-0.6
15,CCN(CC)C(=O)Cc1ccc2c3c(cccc13)CC2,12.7
16,N#C/C(=C/c1ccc(C#N)cc1)C(=O)Nc1cccc(Br)c1,-8.5
17,COc1ccc(OC)c(/C=C2/SC(=S)N(CNc3cccc(Cl)c3)C2=O)c1,57
18,COc1ccccc1C(=O)Nc1ccc2oc(-c3cccc(C)c3)nc2c1,1.6
19,CCOc1ccc(NC(=O)c2c(N)sc(-c3ccccc3)c2C)cc1,-0.3
20,Cc1cc(Cl)ccc1NC(=O)C(=O)N/N=C/c1ccccc1F,4.5
21,CCCCNC(=O)/C(=C/c1ccc(C)o1)NC(=O)c1ccccc1,13.1
22,O=c1/c(=C/c2ccccc2OCc2ccccc2F)sc2nc3ccccc3n12,12.4
23,COC(=O)c1cc(-c2ccc(Br)cc2)nc2ccccc12,0
24,COc1c(Cl)ccc(Cl)c1C(=O)Nc1ccc(I)cc1,-9.5
25,CC(Oc1ccc(/C=C2/SC(=S)N(Cc3ccccc3)C2=O)cc1)c1ccccc1 (stereo not given),123
26,CCOC(=O)c1ccc(NC(=O)CN(c2ccc(Oc3ccccc3)cc2)S(C)(=O)=O)cc1,-2.7
27,O=C1NC(=S)NC(=O)C1=Cc1ccccc1OS(=O)(=O)c1ccc([N+](=O)[O-])cc1,-7.8

row,SMILES,displacement [%]
1,COc1ccc(-c2cc(=O)oc3cc(OC(C)=O)ccc23)cc1,-5.1
2,COc1ccc(/C=C2/SC(=O)N(CC(=O)Nc3ccc(C)c(C)c3)C2=O)cc1OC,67
3,O=c1oc(/C=C\c2ccccc2)nc2ccc(Br)cc12,10.7
4,O=C(CSc1nc2ccccc2s1)Nc1ncccn1,57.1
5,CC(C)COc1ccc(C(=O)Nc2ccc(-c3nc4ccccc4o3)cc2)cc1,10
6,COc1ccc(-c2nc3c(n2O)CCC/C3=N\O)cc1OC,16.6
7,CCOC(=O)c1c(-c2ccccc2)csc1NC(=O)c1ccc(C)cc1,-5.7
8,COc1ccc(Cl)cc1NC(=O)c1cc(-c2cccs2)nc2ccccc12,8.5
9,CCN(CC)c1ccc(N2C(=O)/C(=C/C=C/c3ccccc3)SC2=S)cc1,-4.2
10,CCOC(=O)C1=C(C)N=c2s/c(=C\c3ccco3)c(=O)n2C1c1cccc(OC)c1 (stereo not given),-25.3
11,COc1cccc2c1NC(c1ccc(Cl)cc1)C1CC=CC21 (stereo not given),9.1
12,C#CCn1cc(/C=C2\C(=O)NC(=O)N(c3ccc(Cl)cc3)C2=O)c2ccccc21,37.5
13,COc1cccc(N2C(=O)C(=O)/C(=C(\O)c3ccccc3)C2c2ccc([N+](=O)[O-])cc2)c1 (stereo not given),4.1
14,N#C/C(=C\c1ccc(-c2ccccc2[N+](=O)[O-])o1)C(=O)Nc1cccc(Br)c1,-6.3
15,CCOC(=O)c1cc(C#N)c(SCc2ccccc2)[nH]c1=O,-2.6
16,O=C1c2ccccc2-n2c1cc(C=Nc1ccc(Cl)cc1)c2O,112
17,Cc1ccc(NC(=S)NC(=O)c2ccccc2)cc1Br,9
18,Cc1cc(C=C2C(=O)c3ccccc3C2=O)c(-c2ccccc2)n1-c1ccccc1,68
19,Cc1ccc(OCC(=O)O/N=C(\N)c2ccncc2)c(C)c1,2.5
20,COC(=O)C1=CN(Cc2ccc(OC)cc2)C=C(C(=O)OC)C1c1cccs1,2.9
21,Cn1c(=O)cc2c3c(c(Oc4ccccc4)ccc31)C(=O)c1ccccc1-2,108
22,O=C(Nc1c(C(=O)N2CCOCC2)cnn1-c1ccccc1)c1cccs1,12.5
23,COc1ccc(/C=C2\SC(=S)N(Cc3ccco3)C2=O)cc1OC,21.8
24,O=C(O)CN(c1ccccc1)S(=O)(=O)c1ccccc1[N+](=O)[O-],4.7
25,N#Cc1c(NC(=O)c2ccc(C(=O)O)cc2C(=O)O)sc2c1CCCC2,11
26,COc1cccc(/C=C2\N=C(c3cccs3)OC2=O)c1OC,59.5
27,CC(/C=C/c1ccc(N(C)C)cc1)=N\N=C(/N)SC1CC(=O)N(c2ccc(F)cc2)C1=O (stereo not given),-8.3

row,SMILES,displacement [%]
1,CSc1nnc2c(n1)OC(c1ccc(OCc3ccccc3)cc1)Nc1ccccc1-2 (stereo not given),7.4
2,COc1ccc(C(=O)CN2CCN(CCN3C(=O)c4cccc5cccc(c45)C3=O)CC2)cc1,9.4
3,CCCCOc1ccc(NC(=O)CSc2nnc(N)s2)cc1,-16.9
4,CC1=C(C(=O)OC(C)C)C(c2ccc(F)cc2)C(C(=O)OC(C)C)=C(C)N1,54.7
5,COc1c(Br)cc(Br)cc1/C=c1\sc2nc3ccccc3n2c1=O,21.9
6,COCCOC(=O)c1ccc(NC(=O)c2ccccc2CCc2ccccc2)cc1,7.1
7,COc1ccc(-c2ccc(/C=C3\C(=O)NC(=O)N(c4ccc(Cl)cc4)C3=O)o2)c([N+](=O)[O-])c1,47
8,O=c1c(-c2ccccc2)[n+]([O-])c2ccccc2n1O,21.7
9,Cc1cccc(N2C(=O)S/C(=C\c3ccccc3)C2=O)c1,12.3
10,O=[N+]([O-])c1cnc(-c2ccccc2)nc1,-3.2
11,COc1cc(/C=C2\SC(=S)N(CC(=O)O)C2=O)cc(OC)c1OC,-4
12,O=C(COc1ccc2ccccc2c1)Nc1cc([N+](=O)[O-])ccc1F,29.5
13,CCOc1cc(/C=C2\C=C(c3ccc(OC)cc3)OC2=O)ccc1OC(C)=O,92.4
14,O=C1NC(=O)N(c2ccccc2F)C(=O)/C1=C/c1ccc(I)o1,34.5
15,N#Cc1c(-c2cccc(Br)c2)c(C#N)c2nc3ccccc3n2c1N,109
16,Fc1ccc(Nc2nc(-c3ccncc3)nc3ccccc23)cc1F,47.8
17,N#C/C(=C/c1ccco1)c1nc(-c2cc3ccccc3oc2=O)cs1,-1.2
18,Cc1ccc(N2C(=O)NC(=O)/C(=C\c3ccc(-c4ccc(C)c([N+](=O)[O-])c4)o3)C2=O)cc1,151
19,Cc1cccc(-c2noc(-c3ccc(Br)cc3)n2)c1,-1.7
20,CC(=O)NC1=NC(=O)/C(=C\c2cccc([N+](=O)[O-])c2)S1,-42.2
21,Cc1cc(C)nc(NS(=O)(=O)c2ccc(NC(=S)NC(=O)c3ccc(Br)cc3)cc2)n1,2.6
22,CN1CCN(Cc2c(O)ccc3cc(-c4ccccn4)c(=O)oc23)CC1,25.9
23,O=[N+]([O-])c1cccc(Cl)c1N1CCOCC1,3.9
24,O=C1/C(=C\c2cccc(Br)c2)SC(=S)N1c1cccc(C(F)(F)F)c1,18.2
25,O=C(N1CCOCC1)n1nnc2ccccc21,13.2
26,Cc1cc(NC(=O)CCN2C(=O)/C(=C\c3cccs3)SC2=S)no1,90.4
27,Cc1ccc(-c2nc3ccccc3o2)cc1NC(=O)c1ccco1,3.1

row,SMILES,displacement [%]
1,CC(C)=N/N=C1/NC(=O)C(CC(=O)Nc2ccc(C)cc2C)S1 (stereo not given),-0.5
2,Cc1ccc(NS(=O)(=O)c2ccc([N+](=O)[O-])cc2)cc1,15.1
3,Cc1ccc(-c2noc(-c3cccc([N+](=O)[O-])c3C)n2)cc1,6.9
4,CCCCOC(=O)Nc1ccc(S(=O)(=O)Nc2cc(C)ccc2C)cc1,7.1
5,Cc1ccc(/C=C(\C#N)c2nn(-c3ccccc3)c(N)c2C#N)cc1,2.5
6,Cc1ccc(/C(=N\S(=O)(=O)c2cccc([N+](=O)[O-])c2)Nc2ccccc2)cc1,13.2
7,O=C(Nc1sc2c(c1C(=O)N1CCCCC1)CCCCC2)c1ccc([N+](=O)[O-])cc1,-2.1
8,Cc1no[n+]([O-])c1COc1ccc(C=C2C(=O)NC(=O)NC2=O)cc1,2.5
9,COc1cccc(C2C(C(=O)Nc3ccccc3)=C(C)N=c3s/c(=C\c4ccc(O)cc4)c(=O)n32)c1 (stereo not given),-6.7
10,O=C1C=Cc2ccccc2/C1=N/Oc1ccc2noc3c2c1C(=O)c1ccccc1-3,25.9
11,COc1cc(OC)c(OC)cc1/C=C/c1cc(C(F)(F)F)[nH]c(=O)n1,7.5
12,O=C(/C=C/c1ccccc1OC(=O)c1cccnc1)c1ccccc1,-10.4
13,COc1cccc(C2C(C(=O)Nc3ccccc3)=C(C)N=c3s/c(=C\c4ccc(N(C)C)cc4)c(=O)n32)c1 (stereo not given),73.6
14,Cc1cc(C)cc(CC2CC(=O)N(c3ccc(Br)cc3)C2=O)c1 (stereo not given),-8
15,COc1ccc(/C=C2\N=C(c3ccccc3I)OC2=O)cc1,-2.3
16,COc1ccc(C2/C(=C(\O)c3ccc(Cl)cc3)C(=O)C(=O)N2c2cccnc2)c(OC)c1 (stereo not given),-7.1
17,Cc1ccc(OCC(=O)NCc2ccco2)c(C)c1,-2.9
18,CC(=O)NC1=NC(=O)/C(=C\c2ccccc2F)S1,107
19,O=C(Cn1cc(/C=C2\SC(=O)NC2=O)c2ccccc21)Nc1ccccc1,-4.9
20,Cc1cc(C=C2C(=O)NC(=S)NC2=O)c(C)n1-c1cccc(Cl)c1,107
21,O=C(NCCCc1ccccc1)C(F)(F)F,85.1
22,COc1ccc(Cl)cc1C(=O)Nc1nc(-c2ccc(Cl)cc2Cl)cs1,9.7
23,O=C1C(Cl)=C(N2CCOCC2)C(=O)C(Cl)=C1/C=C/N1CCOCC1,24.3
24,Cc1ccc(C(=O)Nc2ccc(N3CCOCC3)cc2)cc1C,0.3
